# According to PubChem BioAssay (Tox21):
# Values without a mark were called inactive. Records with an inconclusive call do not appear. Entries that show only a call come without a potency. The source made the active and inactive calls. Calls follow the shape of the full dose curve.
# What was measured:
# [1] = biological target: Acetylcholinesterase (Homo sapiens) (UniProt P22303); assay: Acetylcholinesterase (AChE) small molecule antagonists: colormetric cell-based qHTS assay (AID 1347395); also: nearly all actives have a fitted effect of over 30% in size; also: potency is read from the fitted curve at half-maximal effect
# In short: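 Cells (SH-SY5Y, 2,000 per well) are seeded and left overnight at 37 C. Compound is added for 30 min, then DTNB and acetylthiocholine for a further 90 min at 37 C before absorbance-based thiocholine detection.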
# [2] = biological target: Acetylcholinesterase (Homo sapiens) (UniProt P22303); assay: Acetylcholinesterase (AChE) small molecule antagonists: enzyme-based qHTS assay (AID 1347397); settings: Potency: AChE enzyme activity inhibition; outcome: AChE enzyme activity inhibition; also: nearly all actives have a fitted effect of over 55% in size; also: potency is read from the fitted curve at half-maximal effect
# In short: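 Tox21 library chemicals are tested in qHTS format against recombinant human AChE. The enzyme, dispensed at 50 mU/mL, sits with compound for 30 min at room temperature. A DTNB–acetylthiocholine cocktail follows, and colour is read after 10 min.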
# [3] = biological target: Acetylcholinesterase (Homo sapiens) (UniProt P22303); assay: Acetylcholinesterase (AChE) small molecule antagonists: fluorescence cell-based qHTS assay (AID 1347398); settings: Potency: AChE activity; outcome: AChE activity; also: nearly all actives have a fitted effect of over 50% in size; also: potency is read from the fitted curve at half-maximal effect
# In short: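 Cellular AChE inhibition: SH-SY5Y cells treated with test chemical for 30 min at 37 C, then acetylthiocholine hydrolysis followed over 40 min at room temperature via thiocholine-reactive Thiolite Green fluorescence (490/520 nm).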
# [4] = biological target: Acetylcholinesterase (Homo sapiens) (UniProt P22303); assay: Acetylcholinesterase (AChE) small molecule antagonists: enzyme-based qHTS assay with human liver microsomes (AID 1347399); settings: Potency: qHTS inhibition; outcome: qHTS inhibition; also: nearly all actives have a fitted effect of over 60% in size
# In short: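 Recombinant human AChE (50 mU/mL in the enzyme mix) and human liver microsomes (0.25 mg/mL final) were preincubated with compound and NADPH (0.25 mg/mL final) for 30 min at 37 C. Acetylthiocholine/DTNB was then added; thiocholine was read colorimetrically after 10 min at room temperature.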
# Acetylcholinesterase (Homo sapiens), sequence (P22303 whole entry, looked up): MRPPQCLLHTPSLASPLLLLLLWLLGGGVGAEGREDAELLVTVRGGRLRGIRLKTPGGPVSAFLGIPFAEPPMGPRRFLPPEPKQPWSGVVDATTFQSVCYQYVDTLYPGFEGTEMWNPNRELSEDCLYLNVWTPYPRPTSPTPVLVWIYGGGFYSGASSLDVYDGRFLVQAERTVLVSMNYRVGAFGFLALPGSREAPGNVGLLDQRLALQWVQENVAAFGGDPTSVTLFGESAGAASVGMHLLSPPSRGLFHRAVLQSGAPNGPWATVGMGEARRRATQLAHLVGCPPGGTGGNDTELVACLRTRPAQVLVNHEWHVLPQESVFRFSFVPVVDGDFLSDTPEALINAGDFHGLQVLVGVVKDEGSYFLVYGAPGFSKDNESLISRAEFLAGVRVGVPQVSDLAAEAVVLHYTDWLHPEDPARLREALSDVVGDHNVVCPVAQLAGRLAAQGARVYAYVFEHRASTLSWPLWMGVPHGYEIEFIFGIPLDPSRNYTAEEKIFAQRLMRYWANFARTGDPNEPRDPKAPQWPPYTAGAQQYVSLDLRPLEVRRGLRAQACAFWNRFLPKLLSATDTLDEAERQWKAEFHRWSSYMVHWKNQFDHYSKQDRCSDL
Structure (SMILES),Potency [1],Potency [2],Potency [3],Potency [4],"activity, negative = inhibition [1]","activity change, negative = inhibition [2]","activity change, negative = inhibition [3]","activity change, negative = inhibition [4]"
C=C(C)C(=O)OCCC(C)OC(=O)C(=C)C (stereo not given),inactive,inactive,inactive,inactive,,,,
O=C(Nc1ccccc1)Nc1ccccc1,inactive,inactive,inactive,inactive,,,,
O=C1C(CCS(=O)c2ccccc2)C(=O)N(c2ccccc2)N1c1ccccc1 (stereo not given),inactive,inactive,inactive,inactive,,,,
C=C(C)C(N)=O,inactive,inactive,inactive,inactive,,,,
CCCCCCCCOS(=O)(=O)O,inactive,inactive,inactive,inactive,,,,
O=C(O)c1cc(=O)c2c(OCC(O)COc3cccc4oc(C(=O)O)cc(=O)c34)cccc2o1,inactive,inactive,inactive,inactive,,,,
Oc1ccc(CCNCCCCCCNCCc2ccccc2)cc1O,7.76 µM (active),27.5 µM (active),13.8 µM (active),inactive,,,,
O=C(c1ccccc1)c1ccc(O)cc1,inactive,inactive,inactive,inactive,,,,
CCCCCCCCCCCCCCCCCCOCC(O)CO (stereo not given),inactive,inactive,inactive,inactive,,,,
O=C(O)c1ccccc1OP(=O)(O)O,inactive,inactive,inactive,inactive,,,,
CC(C)(C#N)c1cc(Cn2cncn2)cc(C(C)(C)C#N)c1,inactive,inactive,inactive,inactive,,,,
CNC(=O)CN(CCN(CCN(CC(=O)[O-])CC(=O)NC)CC(=O)[O-])CC(=O)[O-].O.[Gd+3],inactive,inactive,inactive,inactive,,,,
CCCCC(CC)COC(=O)CS (stereo not given),inactive,inactive,inactive,inactive,,,,
CN1CCC(=C2c3ccccc3C=Cc3ccccc32)CC1,inactive,inactive,inactive,inactive,,,,
COC(=O)N[C@H](C(=O)N[C@@H](Cc1ccccc1)[C@@H](O)CN(Cc1ccc(-c2ccccn2)cc1)NC(=O)[C@@H](NC(=O)OC)C(C)(C)C)C(C)(C)C,inactive,inactive,inactive,inactive,,,,
O=C(O)CC(C(=O)O)S(=O)(=O)O (stereo not given),inactive,inactive,inactive,inactive,,,,
CN(c1nccc(=O)[nH]1)C1CCN(c2nc3ccccc3n2Cc2ccc(F)cc2)CC1,inactive,inactive,inactive,inactive,,,,
Cc1cccc(Nc2cc(Cl)nc(SCC(=O)O)n2)c1C,inactive,inactive,inactive,inactive,,,,
CC(C)N1C(=O)c2ccccc2C1=O,inactive,inactive,inactive,inactive,,,,
Nc1cc([N+](=O)[O-])cc(Cl)c1O,inactive,inactive,inactive,inactive,,,,
Cn1cnc([N+](=O)[O-])c1Sc1ncnc2nc[nH]c12,inactive,inactive,inactive,inactive,,,,
C[C@]12CCC(=O)C=C1CC[C@@H]1[C@@H]2[C@@H](O)C[C@@]2(C)[C@H]1CC[C@]2(O)C(=O)CO,inactive,inactive,inactive,inactive,,,,
CCOC(=O)c1cc(=O)c2c(OCC(COc3cccc4oc(C(=O)OCC)cc(=O)c34)OC(=O)[C@@H](N)CCCCN)cccc2o1,inactive,inactive,inactive,inactive,,,,
COc1cc(C(=O)OC(COCCC(C)C)CN2CCOCC2)cc(OC)c1OC (stereo not given),inactive,inactive,inactive,inactive,,,,
O=C1OCc2ccccc21,inactive,inactive,inactive,inactive,,,,
Nc1cc(Cl)c([N+](=O)[O-])cc1O,inactive,inactive,inactive,inactive,,,,
CCc1ccc2c(c1)C(=O)c1ccccc1C2=O,inactive,inactive,inactive,inactive,,,,
CC1(C)[C@@H]2CC[C@@]1(C)C(=O)C2,inactive,inactive,inactive,inactive,,,,
COC(=O)c1ccc(C=O)cc1,inactive,inactive,inactive,inactive,,,,
CC1=CC[C@@H]2C[C@H]1C2(C)C,,,,,7.66% [at 23.6 µM],0.56% [at 23.6 µM],0.301% [at 23.8 µM],-3.81% [at 23.6 µM]
